Results filed as inconclusive are left out. The source made the active and inactive calls. Unless noted, calls come from the whole dose curve; as a rule, active = well fitted curve in the direction sought with a large enough effect; inconclusive = small, poorly fitted or top-dose-only effect, or another doubt; inactive = no such curve, though single readings can be large; an effect the other way counts as inactive or inconclusive.

A short description of assay [1]: NCATS anti-infectives library activity on HEK293 viability as a counter-qHTS vs the C. elegans viability qHTS (AID 1745854).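 Note: HEK293 cells exposed to compounds for 24 hr before the viability read; % is set by controls: 0 for no effect and ±100 for the full control effect.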 In short, it runs like this:
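Compound titrations (final up to 41.7 uM) were incubated with HEK293 cells for 24 hr at 37C under 5% CO2. Viable cells were quantified with CellTiter-Glo after 10 min at ambient temperature.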

The nature of assay [2]: NCATS anti-infectives library activity on the primary C. elegans qHTS viability assay (AID 1745855; calls by dose curve; note: potency is the fitted concentration of half-maximal effect). In short, it runs like this:
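Titration-based screen in worms: eggs hatched overnight in M9, L1 larvae fed TOP10 capsules in S medium with compound, incubated 21 °C for 7 days; fluorescent objects gated by size and intensity at days 0, 3 and 7.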

Assay [3] concerns the target Catechol O-methyltransferase (Homo sapiens) (UniProt P21964). In words: Confirmatory Screen for Target Class Profiling of Small Molecule Inhibitors of Methyltransferases (AID 1745852; calls by dose curve; note: potency is the fitted concentration of half-maximal effect; for activity change, negative = inhibition: % is set by controls: 0 for no effect and ±100 for the full control effect). Conditions: MTase-Glo luminescence, SAH detection, recombinant enzyme; measured here: COMT max response; stronger effect = lower value.
For assay [4], the target named is Guanidinoacetate N-methyltransferase (Homo sapiens) (UniProt Q14353). The description is as above. As to conditions: activity change, negative = inhibition: at 57.3 µM (top of the series) unless noted.
In assay [5] the target is Nicotinamide N-methyltransferase (Homo sapiens) (UniProt P40261). The description is as above. As to conditions: MTase-Glo luminescence, SAH detection, recombinant enzyme; measured here: NNMT max response; stronger effect = lower value.
In assay [6] the target is Phenylethanolamine N-methyltransferase (Homo sapiens) (UniProt P11086). Described as above. Conditions: MTase-Glo luminescence, SAH detection, recombinant enzyme; measured here: PNMT max response; stronger effect = lower value.
The nature of assay [7]: Viability counterscreen for antagonist of constitutive androstane receptor (CAR) against the NCATS DSHEA and TCM libraries (AID 1794837).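 Note: compound exposure lasted 24 h before viability reading; 0% is about no effect.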 A digest of the protocol: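 Viability was measured by CellTiter-Fluor fluorescence (405/540 nm, 1 hr) in HepG2-CYP2B6-hCAR cells. Cells were co-treated 24 hr with 48 uM CITCO (final), antagonist mode, and test substances.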
Background: A counterscreen serves to expose hits that act by an unwanted route or on another target.

The nature of assay [8]: Viability counterscreen for agonist of constitutive androstane receptor (CAR) against the NCATS DSHEA and TCM libraries (AID 1794838).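 Note: cells exposed to compound for 24 h; 0% is about no effect.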 In short, it runs like this: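 Cell viability, from CellTiter-Fluor fluorescence (405/540 nm), was scored after a 24 h, 37C exposure of HepG2 cells carrying CYP2B6 reporter and hCAR to test substances in presence of 0.75 uM PK11195.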
Assay [9] deals with Nuclear receptor subfamily 1 group I member 3 (Homo sapiens) (UniProt Q14994). In words: Primary qHTS for agonist of constitutive androstane receptor (CAR) against the NCATS DSHEA and TCM libraries (AID 1794839).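 Note: HepG2 cells expressing human CAR with a CYP2B6 reporter plus PK11195 antagonist; luciferase reporter luminescence read with ONE-Glo; 0% is about no effect.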 In short, it runs like this: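 Agonist mode in presence of hCAR antagonist PK11195 (0.75 µM final): test substances, 24 h, 37 °C, on HepG2-CYP2B6-hCAR cells. Same-well readouts: fluorescence viability, then ONE-Glo luminescence; CITCO as reference agonist.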
In general terms: In qHTS, concentration-response curves come from the screen itself.

Sequence of Phenylethanolamine N-methyltransferase (Homo sapiens) (P11086 whole entry, looked up): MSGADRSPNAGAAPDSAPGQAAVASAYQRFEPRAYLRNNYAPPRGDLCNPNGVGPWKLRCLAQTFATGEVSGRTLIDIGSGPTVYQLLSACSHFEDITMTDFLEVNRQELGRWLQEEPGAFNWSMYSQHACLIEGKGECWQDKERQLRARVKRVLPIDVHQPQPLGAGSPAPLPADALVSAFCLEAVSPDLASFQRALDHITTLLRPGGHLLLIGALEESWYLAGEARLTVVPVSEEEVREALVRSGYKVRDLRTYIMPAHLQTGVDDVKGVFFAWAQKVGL
Sequence of Nicotinamide N-methyltransferase (Homo sapiens) (P40261 whole entry, looked up): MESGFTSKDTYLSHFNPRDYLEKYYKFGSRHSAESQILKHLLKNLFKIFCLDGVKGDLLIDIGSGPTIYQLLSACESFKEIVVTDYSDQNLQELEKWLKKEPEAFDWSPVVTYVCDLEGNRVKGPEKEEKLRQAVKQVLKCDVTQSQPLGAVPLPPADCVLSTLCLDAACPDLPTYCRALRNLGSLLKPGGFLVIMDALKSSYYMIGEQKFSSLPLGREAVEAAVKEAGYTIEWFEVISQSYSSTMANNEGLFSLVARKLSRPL
Sequence of Catechol O-methyltransferase (Homo sapiens) (P21964 whole entry, looked up): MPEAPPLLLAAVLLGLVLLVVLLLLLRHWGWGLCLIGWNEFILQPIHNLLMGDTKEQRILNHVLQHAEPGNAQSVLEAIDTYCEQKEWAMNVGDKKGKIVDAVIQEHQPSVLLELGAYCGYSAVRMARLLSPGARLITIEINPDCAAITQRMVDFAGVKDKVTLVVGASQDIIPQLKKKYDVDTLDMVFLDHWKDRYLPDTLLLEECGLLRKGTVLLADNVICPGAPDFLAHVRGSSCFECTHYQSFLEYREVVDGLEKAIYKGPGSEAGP
Sequence of Nuclear receptor subfamily 1 group I member 3 (Homo sapiens) (Q14994 whole entry, looked up): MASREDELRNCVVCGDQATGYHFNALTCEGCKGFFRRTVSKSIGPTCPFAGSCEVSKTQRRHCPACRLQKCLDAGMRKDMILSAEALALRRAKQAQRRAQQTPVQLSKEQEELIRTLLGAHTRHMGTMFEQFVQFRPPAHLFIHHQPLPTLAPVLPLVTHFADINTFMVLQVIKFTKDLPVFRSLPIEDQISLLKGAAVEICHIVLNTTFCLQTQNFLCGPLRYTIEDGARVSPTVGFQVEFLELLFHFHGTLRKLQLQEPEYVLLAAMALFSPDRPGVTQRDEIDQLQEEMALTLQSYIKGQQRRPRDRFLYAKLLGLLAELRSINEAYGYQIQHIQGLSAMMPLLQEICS

As to `NS(=O)(=O)c1ccc(NC(=O)Nc2ccc(F)cc2)cc1`, the outcome in assay [1] was “inactive”. In addition, in assay [2], the Potency is 12.9 µM (active).
With `C[C@H]1CO[C@@H]2Cn3cc(C(=O)NCc4ccc(F)cc4F)c(=O)c(O)c3C(=O)N12`, in assay [1], the outcome was “inactive”.
Consider `CNCCC(c1cccs1)c1ccc(O)c2ccccc12` (stereo unspecified), for which the activity in [3] was -4.76%; in [5], -7.38%; in assay [6] it was -1.78%. Also, the activity change, negative = inhibition in assay [4] was 2.71%.
Turning to `CCCC(CCC)C(N)=O`, in assay [1], the outcome was “inactive”.
In the case of `CCCN1CCC=C(c2cc(-c3ccc(C)cc3)no2)C1`, the outcome in assay [1] is “inactive”. Also, in [2], the Potency was 6.48 µM (active).
On to `O=c1[nH]c([C@@H]2CCCN2)nc2c1oc1ccc(Cl)cc12`, for which the outcome in assay [1] is “inactive”.
Same read-out and setting: with `COc1cc(C[C@H]2C(=O)OC[C@@H]2Cc2ccc(OC)c(OC)c2)ccc1O` the entry was “inactive”.
On the same count and under the same terms, under `CCC[C@@]1(CCc2ccccc2)CC(O)=C([C@H](CC)c2cccc(NS(=O)(=O)c3ccc(C(F)(F)F)cn3)c2)C(=O)O1` stands “inactive”; under `CC(C)CCNC(=O)[C@H](CC(C)C)NC(=O)[C@H]1O[C@@H]1C(=O)O`, “inactive”.
For `O=C(NC[C@H]1CN(c2ccc(N3CCOCC3=O)cc2)C(=O)O1)c1ccc(Cl)s1`, the outcome in [1] was “inactive”.
For the compound `CC(=O)C1=C(O)C=C2Oc3c(C(C)=O)c(O)c(C)c(O)c3[C@]2(C)C1=O`, the outcome in assay [1], in assay [7] and in assay [8] was “inactive” throughout.
Turning to `CC(C)(C[C@@](O)(Cc1cc2ccncc2[nH]1)C(F)(F)F)c1cc(F)ccc1O`, the activity in [3] was 1.72%; in assay [5], -1.53%; in [6], -1.87%. Further, in assay [4], the activity change, negative = inhibition worked out at 0%.
Take `O=C(Nc1ncc([N+](=O)[O-])s1)c1ccccc1O`: in [1], the outcome was “inactive”.
Consider `CN(C)C(=O)Nc1cccc(-c2ccc(N(C)C)cc2)c1`, for which the outcome in assay [1] is “inactive”.
On to `Cc1onc(-c2ccccc2)c1C(=O)N1CCN(c2ccc([N+](=O)[O-])cc2Cl)CC1`, for which the outcome in assay [1] was “inactive”.
Turning to `COc1ccc2nc3n[nH]c(C)c3c(NCCOCCO)c2c1`, the activity in [3] is -59.3%; in [5], -38.5%; in [6] it was -54.6%. Moreover, in assay [4], the Potency was 27.1 µM (active).
For `CCCc1ccc(OCC(=O)N(Cc2nc(-c3cccnc3)no2)C(C)C)cc1`, the outcome in assay [1] is “inactive”. Moreover, the Potency entry in assay [2] was “inactive”.
Regarding `O=C(NO)c1ccc(CC(=O)N(CCO)c2ccccc2)cc1`, the outcome in assay [1] is “inactive”.
With `Cn1cc(-c2ccc(S(=O)(=O)n3ccc(/C=C/C(=O)Nc4ccccc4N)c3)cc2)cn1`, in assay [1], the outcome was “inactive”.
Consider `O=C(O)CC(O)(CC(=O)O)C(=O)O`, for which the outcome in assay [7], in [8] and in assay [9] was “inactive” each time.
`O=C(Nc1cc(C(F)(F)F)ccc1N1CCCCC1)c1ccncc1`: the outcome in assay [1] is “inactive”. The Potency entry in assay [2] was “inactive”.
Take `Cc1cc2ncc(C(=O)NCC(C)(C)NCC(=O)N3CCC[C@H]3C#N)cn2n1`: in [1], the outcome is “inactive”.
`CC#C[C@@H](CC(=O)O)c1ccc(OCc2cccc(-c3ccc(C(F)(F)F)cc3)c2)cc1`: the values for the activity in assay [3], in assay [5] and in assay [6] were -11.2%, -23.8% and 3.83%, respectively. Also, in assay [4], the Potency entry was “inactive”.
On to `COc1cc(N2CCC(N)CC2)ccc1Nc1ncc(Cl)c(-c2c[nH]c3ccccc23)n1`, for which the activity in assay [3] is -32.1%; in assay [5], -35.8%; in assay [6], -27%. Besides, in assay [4], the Potency is 24.1 µM (active).
As for `CCc1c(Cl)c(O)c(Cl)c(O)c1C(=O)O[C@H]1[C@H](O)[C@H](OC)[C@H](OC/C2=C\C=C\C[C@H](O)/C(C)=C\[C@H](CC)[C@@H](O[C@@H]3OC(C)(C)[C@@H](OC(=O)C(C)C)[C@H](O)[C@@H]3O)/C(C)=C/C(C)=C/C[C@@H]([C@@H](C)O)OC2=O)O[C@@H]1C`, the activity in assay [3] was -16.7%; in assay [5] it was -8.66%; in [6] it was -8.05%. In addition, the activity change, negative = inhibition in [4] is -5.75% [at 29.8 µM].
As to `Cc1cc(C)cc(-c2cnc3cc(Cl)c(-c4cccc(O)c4)cc3c2OCCCN)c1`, the activity is -38.4% in [3], -83.8% in [5] and -37.3% in assay [6]. In addition, the Potency in [4] was 42.9 µM (active).
As for `CC(C)(CNC(=O)c1cccc(-c2noc(C(F)(F)F)n2)c1)c1coc(-c2ccccc2)n1`, in [1], the outcome was “inactive”.
In the case of `C=C1C(=O)O[C@H]2CC(=C)[C@H]3CC[C@@](C)(O)[C@@H]3CC12` (stereo partly specified), the activity in assay [3] is -86%; in assay [5] it was 0%; in assay [6], 3.31%. For the same compound, the activity change, negative = inhibition in assay [4] was 1.75%.
With `Cn1nc(C(C)(C)C)cc1C(=O)N[C@@H](Cc1cccc(Cl)c1)C(=O)NCC#N`, the outcome in assay [1] is “inactive”. For the same compound, the Potency result in [2] is “inactive”.
Turning to `CCC[C@H](N[C@H]1CCc2cc(F)cc(F)c2C1)C(=O)Nc1cn(C(C)(C)CNCC(C)(C)C)cn1`, the outcome in [1] was “inactive”. Also, the Potency entry in assay [2] was “inactive”.
On to `O=C(Cc1cccc(OC(F)(F)F)c1)Nc1ccc(CCCCc2nnc(NC(=O)Cc3ccccn3)s2)nn1`, for which the outcome in assay [1] is “inactive”.
The same measure, in the same setting: under `COc1ccc(NC(=O)c2ccc(C(=N)N(C)C)cc2)c(C(=O)Nc2ccc(Cl)cn2)c1` stands “inactive”.

The values above are taken from PubChem BioAssay (NCATS).
